The values below come from PubChem BioAssay (Tox21).

Inconclusive results are not listed. Some structures have more than one record in an assay (separate samples or runs), and their calls can disagree. Calls of active or inactive are those of the source. Calls come from the whole dose curve.
% is set by controls: 0 for no effect and ±100 for the full control effect; potency is the fitted concentration of half-maximal effect.

The nature of the assay: p53 small molecule agonists, cell-based qHTS assay with rat liver microsomes: qHTS cell viability counter screen (AID 1963580). Note: nearly all actives have a fitted effect of over 45% in size. The note with it: p53RE-bla HCT-116 + rat microsomes, ATP viability, 16 h; series mostly up to 66 µM; activity change, negative = cytotoxicity: at the top concentration. An excerpt:
National Center for Advancing Translational Sciences [NCATS]
Division of Preclinical Innovation [DPI]
U.S. Environmental Protection Agency [EPA]
National Institutes of Environmental Health Sciences [NIEHS]
National Toxicology Program [NTP]
U.S. Food and Drug Administration [FDA]
p53, a tumor suppressor protein, is activated following cellular insult, including DNA damage and other cellular stresses. The activation of p53 regulates cell fate by inducing DNA repair, cell cycle arrest, apoptosis, or cellular senescence. The activation of p53, therefore, is a good indicator of DNA damage and other cellular stresses. The CellSensor p53RE-bla HCT-116 cell line contains a stably integrated beta-lactamase reporter gene under control of the p53 response elements. The activation of the reporter gene under culture conditions can be detected by fluorescence intensity. This cell line was used to screen the Tox21 10K compound library in the condition of presence of rat liver microsomes and to identify agonists that activate the p53 signaling pathway after in vitro metabolic activation (Ooka et al., Archive of Toxicology 96:1975-1987, 2022). The cytotoxicity of the Tox21 compound library against the p53 RE-bla HCT-116 cell line was tested in parallel by measuring the intra cellular ATP content in the same wells.
Tox21 Assay Protocol Summary:
The p53RE-bla cells were dispensed at 4,000cells/3ul/well in 1536-well black-clear bottom plates. After the assay plates were incubated at 37 C, 5% CO2 incubator for 5 hours, 23 nL of compounds dissolved in DMSO, positive controls or DMSO only was transferred to the assay plate. Following compound addition, 3 uL of rat liver microsomes (Molecular Toxicology, Boone, NC) at final concentration of 0.5 mg/mL and 1uL of B-Nicotinamide adenine dinucleotide 2'-phosphate (NADPH) at final concentration of 0.5 mg/mL were transferred to the assay plate. The plates were incubated at 37 C for 16 hours. 1 uL of LiveBLAzer detection mixture was added to each well and the plates were incubated at room temperature in the dark for 2 h. Fluorescence intensity at 460 and 530 nm emission and 405 nm excitation were measured by an Envision plate reader. For cell viability readout that measures cytotoxicity, 4 ul/well of CellTiter-Glo reagent was added into the assay plates using a Flying Reagent Dispenser. After 30 min incubation at room temperature, the luminescence intensity in the plates was measured using a ViewLux plate reader.
In general terms: Quantitative high-throughput screening tests each substance at several concentrations.
As to `CCC(CO)CO`, the “activity change, negative = cytotoxicity” value is -10.1% (inactive).

Regarding `CNC(=O)Nc1ccc(Cl)c(Cl)c1`, the “activity change, negative = cytotoxicity” value was 10.4% (inactive).

Regarding `CCOC(=O)O[C@]1(C(=O)OCCl)CC[C@H]2[C@@H]3CCC4=CC(=O)C=C[C@]4(C)[C@H]3[C@@H](O)C[C@@]21C`, the “activity change, negative = cytotoxicity” value was 8.9% [at 30.3 µM] (inactive).

On to `COc1cc(OC)nc(O[C@H](C(=O)O)C(OC)(c2ccccc2)c2ccccc2)n1`, for which the “activity change, negative = cytotoxicity” value was 12.4% [at 30.3 µM] (inactive).

As for `O=S(=O)(O)CO`, the “activity change, negative = cytotoxicity” value was -8.86% (inactive).

On to `Nc1cccc2c1CN(C1CCC(=O)NC1=O)C2=O` (stereo not given), for which the “activity change, negative = cytotoxicity” value is -8.78% [at 30.3 µM] (inactive).

Take `CC(CCO)CCc1ccccc1` (stereo not given): the “activity change, negative = cytotoxicity” value is -1.34% (inactive).

For the compound `CC(C)OC=O`, the “activity change, negative = cytotoxicity” value was 0.443% (inactive).

Turning to `Cc1ccc(NC(=O)N(C)C)cc1NC(=O)N(C)C`, the “activity change, negative = cytotoxicity” value was -12.9% (inactive).

`CCC/C=C/CO`: the “activity change, negative = cytotoxicity” value was -1.55% (inactive).

As for `O=C(O)/C=C/c1cnc[nH]1`, the “activity change, negative = cytotoxicity” value is -2.56% (inactive).

Regarding `O=C(O)c1ccc(OCCN2CCCCC2)cc1`, the “activity change, negative = cytotoxicity” value is 7.47% [at 30.3 µM] (inactive).

Consider `CCCCOC(=O)CCCCCCCC(=O)OCCCC`, for which the “activity change, negative = cytotoxicity” value was 0% (inactive).

Turning to `O=c1[nH]c2ccccc2c(=O)n1CCCl`, the “activity change, negative = cytotoxicity” value was 17.8% [at 30.3 µM] (inactive).

Turning to `COC(=O)c1ccc(C(=O)OC)cc1`, the Potency is 18.5 µM (active) and inactive.

Turning to `CCCOCCOCCOCCO`, the “activity change, negative = cytotoxicity” value is -6.75% (inactive).

`CC(C)COC(=O)c1ccccc1O`: the “activity change, negative = cytotoxicity” value was -0.836% (inactive).

In the case of `COc1ccc(N)c(C)c1`, the Potency result was “inactive”.

For the compound `CC(C)CCO`, the “activity change, negative = cytotoxicity” value was 0% (inactive).

In the case of `C1COC1`, the “activity change, negative = cytotoxicity” value is 0.223% (inactive).

As to `CCOC(=O)[C@H](CCc1ccccc1)N[C@@H](C)C(=O)N1C(=O)N(C)C[C@H]1C(=O)O`, the “activity change, negative = cytotoxicity” value was -2.76% [at 30.3 µM] (inactive).

In the case of `CO[Si](OC)(OC)c1ccccc1`, the “activity change, negative = cytotoxicity” value is 6.21% (inactive).

Turning to `CC(=O)OCCC1CCCCC1`, the “activity change, negative = cytotoxicity” value is 3.24% (inactive).

As for `CC(=O)C(C)O` (stereo not given), the “activity change, negative = cytotoxicity” value is -3.48% (inactive).

For `COc1ccc(-c2coc3cc(O)cc(O)c3c2=O)cc1`, the “activity change, negative = cytotoxicity” value is -15.4% (inactive).

`CCC/C=C/C=O`: the Potency entry is “inactive”.

As to `CCCCCCCCS`, the “activity change, negative = cytotoxicity” value is 8.15% (inactive).

For the compound `O=S(=O)(O)CCN1CCN(CCO)CC1`, the “activity change, negative = cytotoxicity” value is -6.81% (inactive).

For `CCC(=O)Nc1cccc(N)c1`, the “activity change, negative = cytotoxicity” value was -12.9% (inactive).

On to `CC(=O)c1ccc2c(c1)CCCC2`, for which the “activity change, negative = cytotoxicity” value is -0.885% (inactive).

For the compound `CN(C)c1ccc(C(=N)c2ccc(N(C)C)cc2)cc1`, the Potency entry is “inactive”.

In the case of `SCCSCCS`, the “activity change, negative = cytotoxicity” value is -5.84% (inactive).

As to `NNC(=O)c1cccc(C(=O)NN)c1`, the “activity change, negative = cytotoxicity” value was 5.44% (inactive).

As to `Cc1ccc(C(=O)Nc2ccc(S(=O)(=O)O)c3cc(S(=O)(=O)O)cc(S(=O)(=O)O)c23)cc1NC(=O)c1cccc(NC(=O)Nc2cccc(C(=O)Nc3cc(C(=O)Nc4ccc(S(=O)(=O)O)c5cc(S(=O)(=O)O)cc(S(=O)(=O)O)c45)ccc3C)c2)c1`, the “activity change, negative = cytotoxicity” value was -1.02% [at 30.3 µM] (inactive).

Regarding `CCC(=O)O[C@@H]1C[C@H]2CC[C@]1(C)C2(C)C`, the “activity change, negative = cytotoxicity” value is 0% (inactive).

As for `CCCCCCCCCCCCCCCC`, the “activity change, negative = cytotoxicity” value is -11.3% (inactive).

On to `Cl/C(=C\n1cncn1)c1ccc(Cl)cc1Cl`, for which the “activity change, negative = cytotoxicity” value was 13.7% [at 30.3 µM] (inactive).

Regarding `Nc1cc(-c2ccncc2)c[nH]c1=O`, the Potency result is “inactive”.

Consider `C1=CCC2CC=CC2C1` (stereo not given), for which the “activity change, negative = cytotoxicity” value was -1.02% (inactive).

For `COc1ccc(Br)c(C)c1`, the “activity change, negative = cytotoxicity” value is 2.61% (inactive).
